33 compounds from the supplement of paper PMC7393113 can be followed below.

Where a name gives a salt, the structure may show the parent alone. ± gives the standard deviation of the averaged measurements.

The test system of this test is iBMDM (immortalised mouse bone-marrow-derived macrophages), LPS-stimulated. Briefly: mitochondrial superoxide (MitoSOX fluorescence) fold increase over unstimulated control; higher = more LPS-induced mitochondrial ROS (less inhibition). The settings on record: inhibitor concentration: 500 nM, LPS: 100 ng/ml. The method, boiled down: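 Mitochondrial superoxide was expressed as fold induction over untreated macrophages. Immortalised mouse bone-marrow-derived macrophages were pretreated with kinase inhibitors (500 nM) for 30 min, loaded with 1 μM MitoSox for 10 min and stimulated with LPS (100 ng/ml). MitoSox fluorescence (excitation 510 nm, emission 580 nm) was read hourly over 4 h, and the three replicates were averaged.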

Consider `CN(C)Cc1cccc(N=C(c2ccccc2)c2c(O)[nH]c3cc(C(=O)N(C)C)ccc23)c1`, for which the mitochondrial superoxide is 1.11 ± 0.069 (time after LPS: 1 h), 1.141 ± 0.011 (time after LPS: 2 h) and 1.31 ± 0.037 (time after LPS: 4 h).

`Cc1cc(Nc2cc(N3CCN(C)CC3)nc(/C=C/c3ccccc3)n2)n[nH]1`: the mitochondrial superoxide is, setting by setting: (time after LPS: 1 h) 1.19 ± 0.044; (time after LPS: 2 h) 1.21 ± 0.011; (time after LPS: 4 h) 1.32 ± 0.03.

Turning to `COc1cc(Nc2ncc(F)c(Nc3ccc4c(n3)NC(=O)C(C)(C)O4)n2)cc(OC)c1OC`, the mitochondrial superoxide was 1.1 ± 0.027 (time after LPS: 1 h), 1.14 ± 0.016 (time after LPS: 2 h) and 1.28 ± 0.11 (time after LPS: 4 h).

`Cc1ccc(S(=O)(=O)C=CC#N)cc1`: the mitochondrial superoxide reads like this: (time after LPS: 1 h) 1.19 ± 0.044; (time after LPS: 2 h) 1.19 ± 0.073; (time after LPS: 4 h) 1.34 ± 0.095.

For the compound `Nc1ccc(C(=O)Nc2cccc(-c3nc(N4CCOCC4)c4oc5ncccc5c4n3)c2)cn1`, the mitochondrial superoxide by setting is: (time after LPS: 1 h) 1.15 ± 0.037; (time after LPS: 2 h) 1.23 ± 0.053; (time after LPS: 4 h) 1.24 ± 0.028.

In the case of `OCCn1cc(-c2cnc3nnn(Cc4ccc5ncccc5c4)c3n2)cn1`, the mitochondrial superoxide runs as follows: (time after LPS: 1 h) 1.37 ± 0.059; (time after LPS: 2 h) 1.41 ± 0.018; (time after LPS: 4 h) 1.498 ± 0.0039.

As to `Cc1ccc([N+](=O)[O-])cc1S(=O)(=O)N(C)/N=C/c1cnc2ccc(Br)cn12`, the mitochondrial superoxide is, setting by setting: (time after LPS: 1 h) 1.17 ± 0.09; (time after LPS: 2 h) 1.17 ± 0.015; (time after LPS: 4 h) 1.21 ± 0.027.

Regarding `COc1cc(Nc2c(C#N)cnc3cc(OCCCN4CCN(C)CC4)c(OC)cc23)c(Cl)cc1Cl` [Bosutinib (SKI-606)], the mitochondrial superoxide was determined as 1.58 ± 0.017 (time after LPS: 1 h), 1.66 ± 0.056 (time after LPS: 2 h) and 1.81 ± 0.04 (time after LPS: 4 h).

With `CCn1cc(-c2ccnc3[nH]c(-c4cccc(CN(C)C)c4)cc23)c(-c2ccc(NC(=O)N(C)C)cc2)n1`, the mitochondrial superoxide was 1.27 ± 0.026 (time after LPS: 1 h), 1.45 ± 0.047 (time after LPS: 2 h) and 1.71 ± 0.16 (time after LPS: 4 h).

On to `COc1cc(OC)c(/C=C/S(=O)(=O)Cc2ccc(OC)c(NCC(=O)O)c2)c(OC)c1`, for which the mitochondrial superoxide turned out to be 1.071 ± 0.0096 (time after LPS: 1 h), 1.15 ± 0.084 (time after LPS: 2 h) and 1.23 ± 0.086 (time after LPS: 4 h).

Take `O=C1c2ccccc2-c2n[nH]c3cccc1c23`: the mitochondrial superoxide runs as follows: (time after LPS: 1 h) 1.12 ± 0.027; (time after LPS: 2 h) 1.2 ± 0.15; (time after LPS: 4 h) 1.3 ± 0.13.

For the compound `CCCCOc1c(C(=O)c2c(F)cc(C)cc2F)c[nH]c2nncc1-2`, the mitochondrial superoxide is, setting by setting: (time after LPS: 1 h) 1.16 ± 0.027; (time after LPS: 2 h) 1.25 ± 0.066; (time after LPS: 4 h) 1.37 ± 0.036.

For the compound `Oc1ccc(Nc2nc(-c3ccc(Cl)cc3)cs2)cc1`, the mitochondrial superoxide stood at 1.47 ± 0.039 (time after LPS: 1 h), 1.56 ± 0.01 (time after LPS: 2 h) and 1.71 ± 0.11 (time after LPS: 4 h).

Take `COc1cccc(-c2cc(=O)c3ccccc3o2)c1N`: the mitochondrial superoxide by setting is: (time after LPS: 1 h) 1.48 ± 0.098; (time after LPS: 2 h) 1.57 ± 0.021; (time after LPS: 4 h) 1.67 ± 0.04.

With `NC1(C(=O)N[C@@H](CCO)c2ccc(Cl)cc2)CCN(c2ncnc3[nH]ccc23)CC1`, the mitochondrial superoxide is, setting by setting: (time after LPS: 1 h) 1.38 ± 0.024; (time after LPS: 2 h) 1.54 ± 0.046; (time after LPS: 4 h) 1.61 ± 0.029.

On to `CC(=O)c1c(C)c2cnc(Nc3ccc(N4CCNCC4)cn3)nc2n(C2CCCC2)c1=O`, for which the mitochondrial superoxide stood at 1.45 ± 0.032 (time after LPS: 1 h), 1.45 ± 0.037 (time after LPS: 2 h) and 1.49 ± 0.03 (time after LPS: 4 h).

`O=C(NOCC(O)CO)c1cc(Br)c(F)c(F)c1Nc1ccc(I)cc1F` (centres undefined): the mitochondrial superoxide by setting is: (time after LPS: 1 h) 1.31 ± 0.033; (time after LPS: 2 h) 1.3 ± 0.054; (time after LPS: 4 h) 1.34 ± 0.065.

In turn, `O=C(Nc1cccc(Cl)c1)Nc1ncc(CCNc2ncnc3ccsc23)s1` [SNS-314 Mesylate] showed a mitochondrial superoxide (time after LPS: 1 h) of 1.32 ± 0.029, a mitochondrial superoxide (time after LPS: 2 h) of 1.36 ± 0.048 and a mitochondrial superoxide (time after LPS: 4 h) of 1.42 ± 0.08.

As for `CC(=O)Nc1nc(C)c(-c2ccc(Cl)c(S(=O)(=O)NCCO)c2)s1`, the mitochondrial superoxide amounted to 1.02 ± 0.067 (time after LPS: 1 h), 1.15 ± 0.03 (time after LPS: 2 h) and 1.23 ± 0.048 (time after LPS: 4 h).

For `Nc1nc(Nc2ccc(S(N)(=O)=O)cc2)nn1C(=O)c1c(F)cccc1F`, the mitochondrial superoxide reads like this: (time after LPS: 1 h) 1.15 ± 0.04; (time after LPS: 2 h) 1.13 ± 0.027; (time after LPS: 4 h) 1.11 ± 0.021.

On to `CCc1cnn2c(NCc3ccc[n+]([O-])c3)cc(N3CCCC[C@H]3CCO)nc12`, for which the mitochondrial superoxide by setting is: (time after LPS: 1 h) 1.28 ± 0.066; (time after LPS: 2 h) 1.33 ± 0.055; (time after LPS: 4 h) 1.63 ± 0.066.

For the compound `COc1cccc2cc(-c3nc([C@H]4CC[C@H](C(=O)O)CC4)n4ncnc(N)c34)[nH]c12`, the mitochondrial superoxide was 1.3 ± 0.046 (time after LPS: 1 h), 1.39 ± 0.018 (time after LPS: 2 h) and 1.52 ± 0.017 (time after LPS: 4 h).

`O=c1cc(N2CCOCC2)oc2c(-c3cccc4c3sc3ccccc34)cccc12`: the mitochondrial superoxide is 1.31 ± 0.028 (time after LPS: 1 h), 1.4 ± 0.037 (time after LPS: 2 h) and 1.55 ± 0.042 (time after LPS: 4 h).

`Cc1ccc(NC(=O)c2cccc(C(C)(C)C#N)c2)cc1Nc1ccc2ncn(C)c(=O)c2c1`: the mitochondrial superoxide by setting is: (time after LPS: 1 h) 1.07 ± 0.05; (time after LPS: 2 h) 1.14 ± 0.084; (time after LPS: 4 h) 1.349 ± 0.011.

Take `Cc1cnc(-c2cnc(NCCNc3ccc(C#N)cn3)nc2-c2ccc(Cl)cc2Cl)[nH]1`: the mitochondrial superoxide came to 1.14 ± 0.048 (time after LPS: 1 h), 1.09 ± 0.041 (time after LPS: 2 h) and 1.25 ± 0.027 (time after LPS: 4 h).

Consider `CNC(=O)c1cc(Oc2ccc(NC(=O)Nc3ccc(Cl)c(C(F)(F)F)c3)cc2)ccn1` [Sorafenib], for which the mitochondrial superoxide runs as follows: (time after LPS: 1 h) 1.48 ± 0.09; (time after LPS: 2 h) 1.45 ± 0.032; (time after LPS: 4 h) 1.66 ± 0.029.

Regarding `COc1cc(Nc2nc3ccccc3nc2NS(=O)(=O)c2ccc(NC(=O)c3ccc(C)c(OC)c3)cc2)cc(OC)c1`, the mitochondrial superoxide is 1.17 ± 0.022 (time after LPS: 1 h), 1.23 ± 0.06 (time after LPS: 2 h) and 1.33 ± 0.061 (time after LPS: 4 h).

`CC(C)CC(=O)Nc1n[nH]c2c1CN(C(=O)C1CCN(C)CC1)C2(C)C` came in with a mitochondrial superoxide (time after LPS: 1 h) of 1.08 ± 0.049, a mitochondrial superoxide (time after LPS: 2 h) of 1.13 ± 0.04 and a mitochondrial superoxide (time after LPS: 4 h) of 1.27 ± 0.079.

Consider `Cc1nc(N)sc1-c1ccnc(Nc2ccc(N3CCOCC3)cc2)n1`, for which the mitochondrial superoxide came out at 1.49 ± 0.063 (time after LPS: 1 h), 1.55 ± 0.023 (time after LPS: 2 h) and 1.7 ± 0.02 (time after LPS: 4 h).

For the compound `COc1cc2ncnc(Nc3ccc(F)c(Cl)c3)c2cc1NC(=O)/C=C/CN1CCCCC1`, the mitochondrial superoxide runs as follows: (time after LPS: 1 h) 1.22 ± 0.031; (time after LPS: 2 h) 1.48 ± 0.045; (time after LPS: 4 h) 1.57 ± 0.069.

Take `Cc1cc2c(F)c(Oc3ncnn4cc(OC[C@@H](C)OC(=O)[C@H](C)N)c(C)c34)ccc2[nH]1`: the mitochondrial superoxide was found to be 1.37 ± 0.023 (time after LPS: 1 h), 1.46 ± 0.058 (time after LPS: 2 h) and 1.53 ± 0.016 (time after LPS: 4 h).

Consider `CC(C)(C)c1cnc(CSc2cnc(NC(=O)C3CCNCC3)s2)o1`, for which the mitochondrial superoxide reads like this: (time after LPS: 1 h) 1.32 ± 0.035; (time after LPS: 2 h) 1.43 ± 0.017; (time after LPS: 4 h) 1.5 ± 0.14.

For `C=CC(=O)Nc1cccc(Oc2nc(Nc3ccc(N4CCN(C)CC4)cc3OC)ncc2Cl)c1`, the mitochondrial superoxide (time after LPS: 1 h) came out at 1.42 ± 0.03, the mitochondrial superoxide (time after LPS: 2 h) was found to be 1.53 ± 0.052 and the mitochondrial superoxide (time after LPS: 4 h) stood at 1.68 ± 0.041.
